Results filed as inconclusive are left out. Calls of active or inactive are those of the source. Calls come from the whole dose curve; as a rule, active = well fitted activation curve with a large enough effect; inconclusive = small, poorly fitted or top-dose-only effect; inactive = no such curve, though single readings can be large or run the other way.
Assay: qHTS assay for re-activators of p53 using a Luc reporter: Hit Validation with no p53 Expressed; note: 0% is about no effect
Conditions: p53-null cells, luciferase reporter counter-screen; series mostly up to 46.1 µM; activity change, positive = activation: at the top concentration
Method in brief: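 Counter-screen of primary hits in a cell line not transfected with p53, in Opti-MEM with 10% FBS; compounds at several concentrations (10 mM stock, 1:5; top 46.1 µM in well), 24 h at 37 deg C, 5% CO2. Luminescence read after 10 min with Amplite reagent.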

| Compound | activity change, positive = activation |
| --- | --- |
| Cc1ccc(C)c(Oc2cc(NC(=O)CCCn3nc(C)c([N+](=O)[O-])c3C)cc([N+](=O)[O-])c2)c1 | -48.2% (inactive) |
| C=CCn1c(SC(F)F)nc2scc(-c3ccco3)c2c1=O | 87.2% (inactive) |
| COc1cccc(/C=N/NC(=O)CCc2n[nH]c(=O)[nH]c2=O)c1O | -13.8% (inactive) |
| O=C(Nc1cccnc1)Nc1ccc(Br)cc1Cl | -23.6% (inactive) |
| COc1ccc(C(=O)C(CN2CCCC2)c2ccccc2)cc1 (stereo not given) | -66% (inactive) |
| COc1ccccc1NC(CC(=O)c1ccccc1)C(=O)OCC(=O)c1ccc(C)cc1 (stereo not given) | 99.4% (inactive) |
| COC(=O)c1ccc(CSc2nnc(-c3c[nH]c4ccccc34)n2-c2ccccc2)cc1 | 5.8% (inactive) |
| CCOC(=O)c1c(NC(=O)C2COc3ccccc3O2)sc2c1CCN(Cc1ccccc1)C2 (stereo not given) | 7.72% (inactive) |
| COc1ccccc1C(=O)CC(=O)c1ccccc1 | -25.3% (inactive) |
| C=CCNC(=S)N/N=C(\C)c1ccccn1 | -32.4% (inactive) |
| Cc1cccc(N2CCN(S(=O)(=O)c3ccc4c(c3)CCC(=O)N4)CC2C)c1 (stereo not given) | -36.5% (inactive) |
| c1ccc2oc(C3=NNC(=NC4CC4)SC3)cc2c1 | -37.4% (inactive) |
| COc1ccccc1C(=O)NC(=S)NNC(=O)c1sc2ccccc2c1Cl | -18.8% (inactive) |
| O=C1NCCCc2c1oc1ccc(O)cc21 | 25.7% (inactive) |
| Cc1ccc2nc(C(F)(F)F)c(C#N)c(N)c2c1 | -43.8% (inactive) |
| CCCS(=O)(=O)N1CCC(C(=O)NCCN(CC)c2ccccc2)CC1 | -29.3% (inactive) |
| N#CCc1nc(CSc2nc3ccccc3s2)cs1 | 17.3% (inactive) |
| OC(COc1ccc2cc(Br)ccc2c1)CN1CCCC1 (stereo not given) | 66.1% (inactive) |
| CCOC(=O)C(C(C)=O)C(c1ccc(OC)cc1)C(C(C)=O)C(=O)OCC (stereo not given) | -8.98% (inactive) |
| Cc1cccc(NC(=O)c2ccccn2)c1C | 32.6% (inactive) |

| Compound | activity change, positive = activation |
| --- | --- |
| CCOc1ccc(/C=N/NC(=O)CN2CCSCC2)cc1 | -8.87% (inactive) |
| c1ccc(-c2nnc(-c3ccccn3)nc2NC2CCCCC2)cc1 | -7.46% (inactive) |
| Cc1ccc(C(=O)N2CC(=O)Nc3ccc(F)cc3C2c2ccc(F)cc2)cc1[N+](=O)[O-] (stereo not given) | -57% (inactive) |
| Cc1ccc(NC(=S)NC(=O)C2CCCCC2)c(Br)c1 | 37.8% (inactive) |
| COc1ccc(C2/C(=C(/O)c3ccc(C)cc3)C(=O)C(=O)N2CCCN2CCOCC2)cc1 (stereo not given) | -2.06% (inactive) |
| O=C(CSc1nnc(-c2ccc(F)cc2)c2ccccc12)Nc1ccccc1 | -15.3% (inactive) |
| COc1ccc(C(c2nnnn2CCc2ccccc2)N2CCN(C3CCCC3)CC2)cc1 (stereo not given) | 66% (inactive) |
| Cc1ccc(C(=O)Nc2ncc3c(n2)CC(c2ccco2)CC3=O)cc1 (stereo not given) | 65.3% (inactive) |
| Clc1ccc(OCc2nc(-c3ccccn3)no2)c(Br)c1 | 76.4% (inactive) |
| Cc1nnc(SCC(=O)N2CCOCC2)c2ccccc12 | 2.29% (inactive) |
| CCCOc1ccc(-c2cc3onc(-c4ccccc4)c3c(=O)n2C)cc1 | 1.56% (inactive) |
| O=C(NC12CC3CC(CC(C3)C1)C2)c1ccc(-c2cccc(Cl)c2)o1 | 79.9% (inactive) |
| COc1ccc2c(c1OC)C(=O)OC2Nc1nc(-c2cc3ccccc3oc2=O)cs1 (stereo not given) | 12.4% (inactive) |
| COc1ccccc1-c1c(C)nn2c(C)c(C(C)=O)cnc12 | -26.5% (inactive) |
| CCN(CC)CCN1C(=O)C(=O)/C(=C(/O)c2cnn(-c3ccccc3)c2C)C1c1ccc(C)o1 (stereo not given) | 24.6% (inactive) |
| Cc1nn(-c2ccccc2)c(/N=C/c2ccccc2O)c1-c1ccccc1 | -56.3% (inactive) |
| O=C(Nc1ccc(Cl)cc1C(F)(F)F)c1ccccc1 | -19.7% (inactive) |
| COc1ccc(-n2cnc3c(cnn3CCC#N)c2=N)cc1 | -37.8% (inactive) |
| NS(=O)(=O)c1ccc(CCNCc2cccnc2)cc1 | -31.2% (inactive) |
| Cc1cnc(C(=O)OCC(=O)c2csc(N3CCCCC3)n2)cn1 | 19.9% (inactive) |

From PubChem BioAssay AID624331 (National Center for Advancing Translational Sciences (NCATS), 2012)
